Assay results published in the supplement of paper PMC6992640.
Where a name gives a salt, the structure may show the parent alone. ± gives the standard deviation of the averaged measurements.

What was measured:
Test in all cases: cell viability (% of vehicle); higher = less cytotoxic
HCI01 [1] = cells of a triple-negative basal-like breast cancer xenograft; settings: 10 µM; 72 h
HCI03 = cells of an ER-positive luminal breast cancer xenograft; settings: 10 µM; 72 h
HCI09 = cells of a triple-negative luminal androgen receptor type breast cancer xenograft; settings: 10 µM; 72 h
HCI11 = cells of an ER-positive luminal breast cancer xenograft; settings: 10 µM; 72 h
HCI13 = cells of an ER-positive luminal breast cancer xenograft; settings: 10 µM; 72 h
HCI16 = cells of a triple-negative basal-like breast cancer xenograft; settings: 10 µM; 72 h
UCD52 [2] = cells of a triple-negative basal-like breast cancer xenograft; settings: 10 µM; 72 h
WHIM2 [3] = cells of a triple-negative basal-like breast cancer xenograft; settings: 10 µM; 72 h
HCI01 [4] = settings: 1 µM; 72 h
UCD52 [5] = settings: 1 µM; 72 h
WHIM2 [6] = settings: 1 µM; 72 h
WHIM30 [7] = cells of a triple-negative basal-like breast cancer xenograft; settings: 1 µM; 72 h
WHIM30 [8] = settings: 10 µM; 72 h

| Compound | cell viability (HCI01 [1]) | cell viability (HCI03) | cell viability (HCI09) | cell viability (HCI11) | cell viability (HCI13) | cell viability (HCI16) | cell viability (UCD52 [2]) | cell viability (WHIM2 [3]) | cell viability (HCI01 [4]) | cell viability (UCD52 [5]) | cell viability (WHIM2 [6]) | cell viability (WHIM30 [7]) | cell viability (WHIM30 [8]) |
| --- | --- | --- | --- | --- | --- | --- | --- | --- | --- | --- | --- | --- | --- |
| NC(=O)OCC(COC(N)=O)c1ccccc1 [Felbamate] | 71.2 ± 42 | 137 | 90.7 ± 10 | 95.3 | 103 ± 8.3 | 101 | 81.2 ± 7.7 | 99.5 ± 11 | – | – | – | – | – |
| O=c1cc[nH]c(=O)[nH]1 [Uracil] | 120 ± 20 | 139 | 116 ± 28 | 98.8 | 64.47 ± 0.33 | 116 | 101 ± 7 | 135 ± 11 | – | – | – | – | – |
| CC(C)(C)C(=O)OCOP(=O)(COCCn1cnc2c(N)ncnc21)OCOC(=O)C(C)(C)C [Adefovir Dipivoxil] | 109 ± 43 | 148 | 62.7 ± 38 | 105 | 43.6 ± 9.2 | 129 | 101 ± 9.6 | 50.6 ± 3.7 | – | – | – | – | – |
| CC(C)CC(NC(=O)C(CCc1ccccc1)NC(=O)CN1CCOCC1)C(=O)NC(Cc1ccccc1)C(=O)NC(CC(C)C)C(=O)C1(C)CO1 (configuration not stated) [Carfilzomib (PR-171)] | 32.3 ± 3.5 | – | 25.7 ± 4.7 | 55.9 | 32.9 ± 4.7 | 38.9 | 64.4 ± 11 | 26.4 ± 11 | 29.2 | 16.6 | 43.9 | 22.9 | 68.8 ± 2.6 |
| COC(c1ccccc1)(c1ccccc1)C(Oc1nc(C)cc(C)n1)C(=O)O (configuration not stated) [Ambrisentan] | 79.8 ± 52 | 128 | 92.8 ± 15 | 84 | 94.1 ± 1.8 | 106 | 74.7 ± 11 | 107 ± 16 | – | – | – | – | – |
| NC(=O)c1cnccn1 [Pyrazinamide] | 66.5 ± 42 | 126 | 90.8 ± 15 | 93.8 | 99.7 ± 1.4 | 98.9 | 85.8 ± 0.98 | 90.2 ± 30 | – | – | – | – | – |
| COC(=O)Nc1nc2ccc(Sc3ccccc3)cc2[nH]1 [Fenbendazole] | 193 ± 48 | 129 | 182 ± 25 | 129 | 155 ± 32 | 153 | 121.4 ± 0.081 | 142 ± 20 | – | – | – | – | – |
| CC1CCN(C(=O)CC#N)CC1N(C)c1ncnc2[nH]ccc12.O=C(O)CC(O)(CC(=O)O)C(=O)O (configuration not stated) | 188 ± 8.3 | 151 | 77.7 ± 1.5 | 115 | 104 ± 9.7 | 141 | 109 ± 21 | 87.9 ± 3 | – | – | – | – | – |
| CCCSc1ccc2nc(NC(=O)OC)[nH]c2c1 [Albendazole] | 166 ± 38 | 131 | 172 ± 35 | 93.6 | 127 ± 10 | 160 | 95.4 ± 25 | 123 ± 28 | – | – | – | – | – |
| CC(O)C(=O)O.CC(O)C(=O)O.CN1CCN(c2ccc3c(c2)NC(=C2C(=O)N=c4cccc(F)c4=C2N)N3)CC1 [Dovitinib Dilactic acid] | 43.1 ± 5.7 | – | 19.9 ± 0.23 | 66 | 79 ± 2.3 | 44.4 | 21.9 ± 2.9 | 52.2 ± 12 | 103 | 89.6 | 96.9 | 77.8 | – |
| CC(=O)C1(O)Cc2c(O)c3c(c(O)c2C(OC2CC(N)C(O)C(C)O2)C1)C(=O)c1ccccc1C3=O.Cl (configuration not stated) [Idarubicin HCl] | 37.5 ± 5.3 | 67.6 | 28.4 ± 1.2 | 27.8 | 47.1 ± 3.2 | 32.1 | 31.4 ± 6.4 | 29.3 ± 9.9 | – | 32.5 | 28.8 | 41.2 | 44.7 ± 14 |
| COc1cccc2c1C(=O)c1c(O)c3c(c(O)c1C2=O)CC(O)(C(=O)CO)CC3OC1CC(N)C(O)C(C)O1.Cl (configuration not stated) [Epirubicin HCl] | 56.2 ± 19 | – | 26.2 ± 13 | 50.5 | – | 35.4 | 22.7 ± 4 | 29.1 ± 15 | 105 | 35.9 | 22.2 | 46.4 | 50.8 ± 12 |
| CC1(COc2ccc3c(c2)ncn3-c2ccc3cccc(N4CCC(N)CC4)c3n2)COC1 | 41.1 ± 22 | – | 12.7 ± 2.4 | – | 26.6 ± 24 | – | 34 ± 9.8 | 35 ± 13 | 97.6 | 138 | – | 71.3 | 60.3 ± 3.4 |
| Cc1c(OCC(F)(F)F)ccnc1CS(=O)c1nc2ccccc2[nH]1 (configuration not stated) [Lansoprazole] | 170 ± 24 | 160 | 97.4 ± 32 | 128 | 142 ± 24 | 144 | 190 ± 5.9 | – | – | – | – | – | – |
| CC(C)c1nc(N(C)S(C)(=O)=O)nc(-c2ccc(F)cc2)c1C=CC(O)CC(O)CC(=O)[O-].CC(C)c1nc(N(C)S(C)(=O)=O)nc(-c2ccc(F)cc2)c1C=CC(O)CC(O)CC(=O)[O-].[Ca+2] (configuration not stated) [Rosuvastatin Calcium] | 109 ± 2.8 | 115 | 112 ± 44 | – | 126 ± 30 | 117 | 50.8 ± 4.2 | 44.1 ± 6.8 | 96.2 | 83.1 | 83.4 | 84.8 | 88.4 ± 11 |
| CC(=O)Nc1ccccc1 [Acetanilide] | 76.6 ± 44 | 163 | 99.2 ± 7.3 | 81.8 | 110 ± 8.1 | 138 | 75.2 ± 13 | 126 ± 14 | – | – | – | – | – |
| CNC(=O)C(Cc1c[nH]c2ccccc12)NC(=O)C(CC(=O)NO)CC(C)C (configuration not stated) | 141 ± 3.8 | 116 | 88.9 ± 9.2 | 129 | 92.5 ± 5.4 | 140 | 126 ± 16 | 105 ± 14 | – | – | – | – | – |
| Cc1nc2n(c(=O)c1CCN1CCC(c3noc4cc(F)ccc34)CC1)CCCC2 [Risperidone] | 133 ± 7.9 | 82.8 | 107 ± 61 | 105 | 118 ± 38 | 107 | 83.8 ± 11 | 86 ± 25 | – | – | – | – | 128 ± 15 |

| Compound | cell viability (HCI01 [1]) | cell viability (HCI03) | cell viability (HCI09) | cell viability (HCI11) | cell viability (HCI13) | cell viability (HCI16) | cell viability (UCD52 [2]) | cell viability (WHIM2 [3]) | cell viability (HCI01 [4]) | cell viability (UCD52 [5]) | cell viability (WHIM2 [6]) | cell viability (WHIM30 [7]) | cell viability (WHIM30 [8]) |
| --- | --- | --- | --- | --- | --- | --- | --- | --- | --- | --- | --- | --- | --- |
| Nc1nc(=O)c2ncn(CCC(CO)CO)c2[nH]1 [Penciclovir] | 115 ± 28 | 140 | 92.4 ± 6.6 | 95.3 | 84.4 ± 9.1 | 130 | 110 ± 5.5 | 123 ± 34 | – | – | – | – | 99.7 ± 8.5 |
| Cc1cnc(C(=O)O)c[n+]1[O-] [Acipimox] | 76.1 ± 45 | 159 | 98.5 ± 17 | 78.9 | 90.4 ± 3.8 | 103 | 79.6 ± 5.9 | 108 ± 1.4 | – | – | – | – | – |
| CO[C@H]1O[C@@H]2OC3(C)CC[C@H]4[C@H](C)CC[C@@H]([C@H]1C)[C@@]24OO3 [Artemether] | 116 ± 31 | 121 | 94.4 ± 26 | 102 | 95.8 ± 0.62 | 106 | 97.88 ± 0.13 | 97.7 ± 8.3 | – | – | – | – | 75.18 ± 0.081 |
| CC1CCN(C(=O)CC#N)CC1N(C)c1ncnc2[nH]ccc12 (configuration not stated) | 169 ± 6.3 | 143 | 81.1 ± 1.5 | 110 | 126 ± 11 | 151 | 136 ± 23 | 95.8 ± 7.4 | – | – | – | – | 160.4 ± 0.81 |
| O=N[O-].[Na+] [Sodium Nitrite] | 104 ± 6.4 | 95.5 | 90.5 ± 4.7 | 91.5 | 55.8 ± 2.9 | 108 | 84 ± 5.8 | 114 ± 17 | – | – | – | – | 116 ± 21 |
| OCC(O)CN1CCN(c2ccccc2)CC1 (configuration not stated) [Dropropizine] | 97.2 ± 14 | 129 | 89.7 ± 11 | 90.3 | 66 ± 10 | 94.3 | 98.7 ± 2.5 | 99.3 ± 20 | – | – | – | – | 101.7 ± 0.4 |
| O=C(O)C=Cc1ccc(Cn2ccnc2)cc1 [Ozagrel] | 95.1 ± 6.6 | 145 | 90.9 ± 16 | 106 | 116 ± 6.6 | 98.4 | 88 ± 3.2 | 97.8 ± 2.4 | – | – | – | – | 87.2 ± 20 |
| CCOC(=O)C1=C(C)NC(C)=C(C(=O)OC)C1c1cccc(Cl)c1Cl (configuration not stated) [Felodipine] | 116 ± 5 | 117 | 118 ± 6.6 | 114 | 112 ± 15 | 97.9 | 88.5 ± 2.3 | 102 ± 10 | – | – | – | – | 124 ± 2.7 |
| COC(=O)C=CC(=O)OC [Dimethyl Fumarate] | 126 ± 22 | 129 | 104 ± 5.7 | 95.4 | 70.4 ± 15 | 113 | 94.6 ± 3.6 | 134 ± 30 | – | – | – | – | 128 ± 18 |
| COc1cc2c(cc1OC)CN(CCc1ccc(NC(=O)c3cccc4c(=O)c5cccc(OC)c5[nH]c34)cc1)CC2 [Elacridar] | 111.7 ± 0.54 | 71.7 | 71.7 ± 33 | 101 | 113 ± 35 | 97.7 | 63.7 ± 5.6 | 48.2 ± 22 | – | – | – | – | 89.9 ± 0.9 |
| COc1nc(C)cnc1NS(=O)(=O)c1cccnc1-c1ccc(-c2nnco2)cc1 [Zibotentan (ZD4054)] | 122 ± 15 | 116 | 105 ± 9.6 | 117 | 125 ± 12 | 125 | 97.9 ± 1.1 | 85.7 ± 3.5 | – | – | – | – | 139 ± 6.9 |
| O=C(Nc1ccccc1)c1ccccc1O [Salicylanilide] | 165 ± 40 | 133 | 143 ± 34 | 111 | 98.3 ± 6.3 | 153 | 123 ± 4.3 | 160 ± 20 | – | – | – | – | – |
| CCOC(=O)C1=CC(OC(CC)CC)C(NC(C)=O)C(N)C1.O=P(O)(O)O (configuration not stated) [Oseltamivir phosphate] | 111 ± 30 | 126 | 93.5 ± 5.9 | 95.4 | 93.1 ± 9 | 124 | 105 ± 16 | 98.9 ± 12 | – | – | – | – | 113 ± 1.6 |
| Cl.NCCc1ccc(O)c(O)c1 [Dopamine HCl] | 112 ± 25 | 103 | 113 ± 37 | 84.4 | 59 ± 2.7 | 125 | 93.6 ± 0.5 | 56 ± 2.1 | – | – | – | – | 128 ± 6.4 |
| CCN1CCN(C(=O)NC(C(=O)NC2C(=O)N3C(C(=O)O)=C(CSc4nnnn4C)CSC23)c2ccc(O)cc2)C(=O)C1=O (configuration not stated) [Cefoperazone] | 110.1 ± 0.54 | 158 | 120 ± 16 | 132 | 174 ± 9.6 | 104 | 131 ± 18 | 108 ± 22 | – | – | – | – | – |
| CN(C)CCN(Cc1ccccc1)c1ccccn1.Cl [Tripelennamine HCl] | 89.8 ± 3.5 | 62.6 | 94.4 ± 2.5 | 80.6 | 89.3 ± 1.7 | 99.9 | 81.03 ± 0.58 | 111.1 ± 0.86 | – | – | – | – | 94.2 ± 7.7 |
| COc1c2occc2cc2ccc(=O)oc12 [8-Methoxypsoralen] | 116 ± 17 | 147 | 99.5 ± 6.5 | 104 | 121 ± 13 | 122 | 106.6 ± 0.24 | 101 ± 17 | – | – | – | – | 97.9 ± 1.8 |
| CN1CCCC(n2nc(Cc3ccc(Cl)cc3)c3ccccc3c2=O)CC1.Cl (configuration not stated) [Azelastine HCl] | 142 ± 46 | 106 | 101 ± 1.3 | 69.2 | 113 ± 22 | 116 | 57.6 ± 17 | 78.7 ± 8.4 | – | – | – | – | 94.9 ± 6.3 |
